Test results reported in PubChem BioAssay (NCATS).
Several values for one entry are separate records, joined by “and”; a condition that tells them apart may be missing. Equal values may be shown once. Inconclusive results are not listed. Activity calls are given as the source filed them. Unless noted, calls come from the whole dose curve; as a rule, active = well fitted curve in the direction sought with a large enough effect; inconclusive = small, poorly fitted or top-dose-only effect, or another doubt; inactive = no such curve, though single readings can be large; an effect the other way counts as inactive or inconclusive.

Assays:
[1] = molecular target: Ubiquitin carboxyl-terminal hydrolase 2 (Homo sapiens) (UniProt O75604); assay: qHTS Validation Assay for Inhibitors of Ubiquitin-specific Protease USP2a Using CHOP2 as the Reporter (AID 463106)
Sequence of Ubiquitin carboxyl-terminal hydrolase 2 (Homo sapiens) (O75604 whole entry, looked up): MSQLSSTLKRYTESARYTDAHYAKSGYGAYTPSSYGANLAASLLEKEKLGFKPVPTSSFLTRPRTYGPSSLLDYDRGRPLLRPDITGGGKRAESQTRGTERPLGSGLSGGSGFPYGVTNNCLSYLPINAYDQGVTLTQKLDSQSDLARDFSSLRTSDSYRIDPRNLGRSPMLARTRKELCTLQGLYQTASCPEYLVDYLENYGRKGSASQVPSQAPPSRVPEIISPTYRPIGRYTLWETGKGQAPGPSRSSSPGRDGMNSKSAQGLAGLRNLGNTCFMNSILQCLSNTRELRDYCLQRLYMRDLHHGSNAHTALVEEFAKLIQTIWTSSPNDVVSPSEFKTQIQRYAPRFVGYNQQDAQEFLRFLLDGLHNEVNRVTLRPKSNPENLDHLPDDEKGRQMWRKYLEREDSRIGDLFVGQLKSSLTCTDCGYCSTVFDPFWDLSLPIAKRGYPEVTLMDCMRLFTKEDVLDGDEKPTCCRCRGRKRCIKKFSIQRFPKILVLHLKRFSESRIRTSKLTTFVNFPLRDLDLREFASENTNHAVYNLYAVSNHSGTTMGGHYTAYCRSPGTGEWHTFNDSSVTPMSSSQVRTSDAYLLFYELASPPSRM
Summary of the method: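 10nM USP2 core + cpd, 30min RT; add 25nM Ub-CHOP2/25nM substrate; 60min RT; FI 485/531nm. Buffer Tris pH 8.0, CaCl2, BME, CHAPS. Norm. to NEM = 100% inhibition; time-zero read flags fluorescent artifacts.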

[2] = molecular target: DNA polymerase III PolC-type (Bacillus subtilis (strain 168)) (UniProt P13267); assay: qHTS Validation Assay for the Inhibitors of DNA Replication in Gram-Positive Bacteria (AID 485295);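 note: PicoGreen fluorescence of double-stranded DNA made on primed circular M13 template; series mostly up to about 57 µM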
Sequence of DNA polymerase III PolC-type (Bacillus subtilis (strain 168)) (P13267 whole entry, looked up): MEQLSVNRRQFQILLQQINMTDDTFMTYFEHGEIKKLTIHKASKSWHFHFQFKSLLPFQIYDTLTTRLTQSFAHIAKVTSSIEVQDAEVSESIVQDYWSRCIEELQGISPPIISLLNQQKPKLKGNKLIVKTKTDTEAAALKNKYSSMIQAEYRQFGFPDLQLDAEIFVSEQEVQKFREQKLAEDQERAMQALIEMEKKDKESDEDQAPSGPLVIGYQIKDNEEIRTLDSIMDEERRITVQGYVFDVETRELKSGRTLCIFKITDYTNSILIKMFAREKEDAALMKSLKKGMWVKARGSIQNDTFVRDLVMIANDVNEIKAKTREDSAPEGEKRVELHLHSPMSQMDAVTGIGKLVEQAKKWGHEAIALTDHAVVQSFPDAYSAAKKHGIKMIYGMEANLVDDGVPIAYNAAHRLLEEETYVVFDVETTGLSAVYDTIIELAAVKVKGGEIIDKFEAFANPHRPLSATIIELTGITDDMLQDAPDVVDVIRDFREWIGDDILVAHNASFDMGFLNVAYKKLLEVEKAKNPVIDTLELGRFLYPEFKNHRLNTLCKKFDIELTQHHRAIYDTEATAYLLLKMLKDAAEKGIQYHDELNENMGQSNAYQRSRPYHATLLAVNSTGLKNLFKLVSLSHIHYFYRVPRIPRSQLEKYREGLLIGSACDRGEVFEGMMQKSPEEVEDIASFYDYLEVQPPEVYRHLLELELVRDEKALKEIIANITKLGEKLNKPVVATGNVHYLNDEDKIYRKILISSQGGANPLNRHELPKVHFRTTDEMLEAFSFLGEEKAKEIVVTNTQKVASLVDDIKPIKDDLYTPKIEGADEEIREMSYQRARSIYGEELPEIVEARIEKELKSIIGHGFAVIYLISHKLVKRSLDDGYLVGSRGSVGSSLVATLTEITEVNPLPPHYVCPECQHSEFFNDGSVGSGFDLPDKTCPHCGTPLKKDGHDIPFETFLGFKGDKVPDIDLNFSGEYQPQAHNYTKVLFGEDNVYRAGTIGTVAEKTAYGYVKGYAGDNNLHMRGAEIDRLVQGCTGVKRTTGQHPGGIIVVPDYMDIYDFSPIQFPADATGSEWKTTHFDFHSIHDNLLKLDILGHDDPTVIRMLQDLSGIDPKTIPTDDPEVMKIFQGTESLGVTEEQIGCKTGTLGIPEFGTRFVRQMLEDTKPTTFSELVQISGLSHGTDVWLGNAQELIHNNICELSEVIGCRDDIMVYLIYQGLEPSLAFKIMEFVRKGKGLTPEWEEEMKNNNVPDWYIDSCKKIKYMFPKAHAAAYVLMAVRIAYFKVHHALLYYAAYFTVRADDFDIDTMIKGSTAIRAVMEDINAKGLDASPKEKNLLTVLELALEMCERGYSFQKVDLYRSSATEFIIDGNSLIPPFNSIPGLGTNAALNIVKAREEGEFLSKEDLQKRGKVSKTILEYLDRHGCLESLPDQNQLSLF
Summary of the method: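 Reconstituted B. subtilis Pol III holoenzyme (PolC, beta clamp, SSB, primase) preincubated with compound, then M13Gori single-stranded circular template with dNTPs/NTPs added; room temperature reaction. Stopped with EDTA/PicoGreen; dsDNA fluorescence read, EDTA as full-inhibition control.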

[3] = molecular target: Tumor susceptibility gene 101 protein (Homo sapiens) (UniProt Q99816); assay: qHTS Validation Assay for Iinhibitors of HIV-1 Budding by Blocking the Interaction of PTAP/TSG101 (AID 485342; calls by dose curve)
Summary of the method: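 Tsg101 binding domain (10 uM) with FITC-labeled PTAP peptide (50 nM) in HEPES pH 7.5 buffer, 20 min at r.t. with compounds. Binding measured by fluorescence polarization.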

[4] = molecular target: Beta-2 adrenergic receptor (Homo sapiens) (UniProt P07550); assay: qHTS validation assay of beta-arrestin-biased ligands of beta2-adrenergic receptor (AID 485366)
Summary of the method: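 Arrestin-recruitment (Tango) reporter: ligand-bound beta2-AR recruits beta-arrestin, releasing tTA, which upregulates luciferase. Titrations of up to 46 microM incubated 18 hr at 37 degrees C before luminescent readout.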

[5] = molecular target: ATP-dependent 6-phosphofructokinase (Trypanosoma brucei brucei) (UniProt O15648); assay: qHTS Validation Assay to Find Inhibitors of T. brucei phosphofructokinase (AID 485368); note: potency is the fitted concentration of half-maximal effect
Summary of the method: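 Steps: substrate mix (0.5 mM F6P, 0.1 mM ATP, MgCl2, TEA pH 8.0); compound; 1.25 nM T. brucei PFK; 45 min RT; ATP depletion 10 min; ADP-to-ATP detection 10 min; luminescence read; curve fitting and classification.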

[6] = molecular target: Thioredoxin reductase 1, cytoplasmic (Rattus norvegicus) (UniProt O89049); assay: qHTS Assay for Substrates of Mammalian Selenoprotein Thioredoxin Reductase 1 (TrxR1) (AID 488772);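 note: NADPH fluorescence in the first read after selenite addition and not the 8 min delta; series mostly up to about 57 µM; a drop in NADPH fluorescence below the no-compound background marks a TrxR1 substrate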
Sequence of Thioredoxin reductase 1, cytoplasmic (Rattus norvegicus) (O89049 whole entry, looked up): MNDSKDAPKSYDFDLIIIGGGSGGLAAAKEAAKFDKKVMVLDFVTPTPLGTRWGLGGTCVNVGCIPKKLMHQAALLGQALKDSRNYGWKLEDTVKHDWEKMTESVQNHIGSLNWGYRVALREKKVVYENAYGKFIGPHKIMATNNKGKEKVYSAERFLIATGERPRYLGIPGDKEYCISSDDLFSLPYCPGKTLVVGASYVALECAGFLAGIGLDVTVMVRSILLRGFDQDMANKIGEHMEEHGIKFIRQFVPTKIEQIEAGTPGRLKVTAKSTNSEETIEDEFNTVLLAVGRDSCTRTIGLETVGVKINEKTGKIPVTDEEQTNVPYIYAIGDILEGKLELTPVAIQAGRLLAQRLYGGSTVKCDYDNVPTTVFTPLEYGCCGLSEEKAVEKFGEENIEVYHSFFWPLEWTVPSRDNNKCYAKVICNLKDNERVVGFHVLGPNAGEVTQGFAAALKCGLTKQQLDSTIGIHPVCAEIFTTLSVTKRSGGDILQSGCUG
Summary of the method: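 Quantitative HTS in Tris-HCl buffer at pH 7.5 with EDTA and Tween-20, using rat TrxR1, 400 uM NADPH and 400 uM selenite (final). A fall in initial NADPH fluorescence relative to background marked substrate behaviour.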

[7] = molecular target: Thioredoxin reductase 1, cytoplasmic (Rattus norvegicus) (UniProt O89049); assay: qHTS Assay for Inhibitors of Mammalian Selenoprotein Thioredoxin Reductase 1 (TrxR1) (AID 488773); conditions: Potency: inhibition; note: nearly all actives have a fitted effect of over 40% in size; note: potency is the fitted concentration of half-maximal effect
Summary of the method: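 Steps: enzyme (90 nM) plus NADPH (400 uM final), 5 min at ~22 deg C; compound added, 15 min; selenite (400 uM final) added; fluorescence followed for 8 min. Concentration-response curves derived from the normalized delta values.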

[8] = molecular target: Flap endonuclease 1 (Homo sapiens) (UniProt P39748); assay: qHTS Validation Assay for the Inhibitors of Human Flap endonuclease 1 (FEN1) (AID 488816)
Summary of the method: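 Readings taken at 0 and 15 min after starting the reaction with 50 nM (final) substrate supplied the signal. Compounds had first sat with 10 nM FEN1 reagent for 15 min at room temperature. Values come from Hill-equation concentration-response fits.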

[9] = molecular target: M-phase phosphoprotein 8 (Homo sapiens) (UniProt Q99549); assay: qHTS Validation Assay for Inhibitors for MPP8 Chromodomain Interactions with Methylated Histone Tails (AID 488949); note: nearly all actives have a fitted effect of over 55% in size; note: potency is the fitted concentration of half-maximal effect
Summary of the method: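 MPP8 (50 nM) was pre-bound to 50 nM biotinylated H3(1-18)K9me3 peptide in PBS pH 7.4 with 0.01% Tween-20. Compounds were then added for 30 min at room temperature, and complex disruption was read by AlphaScreen with streptavidin donor and nickel-chelate acceptor beads.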

[10] = molecular target: Methanococcus maripaludis chaperonin (MmCpn) (UniProt Q6LX38); assay: High-Throughput Screening for Modulators of Cytosolic Chaperonin Activity: MmCpn Primary Screen (AID 488978);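 note: 50 nM MmCpn enzyme hydrolysing 30 µM ATP at 37 °C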
Sequence of Methanococcus maripaludis chaperonin (MmCpn) (Q6LX38 1-543): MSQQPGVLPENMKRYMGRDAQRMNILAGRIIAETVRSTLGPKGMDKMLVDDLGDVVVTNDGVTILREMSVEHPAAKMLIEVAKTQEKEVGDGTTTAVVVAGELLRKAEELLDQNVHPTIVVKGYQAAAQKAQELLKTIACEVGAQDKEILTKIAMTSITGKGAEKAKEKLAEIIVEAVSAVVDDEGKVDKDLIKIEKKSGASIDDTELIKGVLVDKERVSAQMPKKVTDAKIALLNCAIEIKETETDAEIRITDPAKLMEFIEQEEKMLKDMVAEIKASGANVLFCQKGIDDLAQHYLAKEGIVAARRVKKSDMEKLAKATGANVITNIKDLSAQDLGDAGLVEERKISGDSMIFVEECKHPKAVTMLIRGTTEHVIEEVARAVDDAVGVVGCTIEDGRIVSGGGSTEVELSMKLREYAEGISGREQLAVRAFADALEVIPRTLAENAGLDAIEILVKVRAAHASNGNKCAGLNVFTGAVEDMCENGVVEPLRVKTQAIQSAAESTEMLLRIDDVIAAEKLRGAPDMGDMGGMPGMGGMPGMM
Summary of the method: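 MmCpn at 50 nM final was preincubated 5 min at RT with compound. ATP was then added at 30 uM final for 10 min at 37 C. ADP formed was detected by Transcreener HTRF (665/590 nm).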

[11] = molecular target: D(1A) dopamine receptor (Homo sapiens) (UniProt P21728); assay: HTS Assay for Allosteric Agonists of the Human D1 Dopamine Receptor: Primary Screen for Agonists (AID 488981)
Summary of the method: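 Calcium flux in an inducible, force-coupled HEK293 Trex D1 line (overnight at 30 C): agonist mode is the 180 s kinetic read after compound; potentiator mode is the following 180 s read after dopamine at EC20.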

[12] = High Content Imaging Cell-Based qHTS for Inhibitors of the mTORC1 Signaling Pathway in MEF Cells (AID 2667);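 note: Tsc2-/- p53-/- MEFs stably re-expressing wild-type Tsc2 exposed 24 h; series mostly up to about 38 µM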
Summary of the method: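 Immunofluorescence for rpS6 phosphorylation in MEFs of Tsc2-/-, p53-/- background rescued with WT Tsc2. Compound exposure lasted 24 hrs. Inhibition was scored against rapamycin-treated control wells.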

[13] = qHTS Validation Assay to Find Inhibitors of Chronic Active B-Cell Receptor Signaling (AID 485345; active = well fitted curve in the direction sought with a large enough effect in the main read-out, with a control signal flat, not every such curve was filed as active)
Summary of the method: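 Read-out: ratio of filter-corrected green (IkappaBalpha fusion) to red (native) luciferase signal in doxycycline-induced TMD8 cells after 4 h at 37C. Titration spanned 46 uM–3 nM; Data were normalised to basal cells and 10 uM MG-132 wells.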

[14] = Quantitative high throughput screen for delayed death inhibitors of the malarial parasite plastid, 96 hour incubation (AID 488745); note: nearly all actives have a fitted effect of over 70% in size; note: potency is the fitted concentration of half-maximal effect
Summary of the method: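 Growth of reporter-bearing P. falciparum in red cells is measured after 96 h with compound, covering two erythrocytic cycles. Luminescence from the integrated luciferase serves as the growth signal.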

[15] = Quantitative high throughput screen for delayed death inhibitors of the malarial parasite plastid, 48 hour incubation (AID 488752); note: nearly all actives have a fitted effect of over 65% in size; note: potency is the fitted concentration of half-maximal effect
Summary of the method: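 One parasite generation (48 h, 37 C, 5% CO2) of luciferase-reporter P. falciparum in erythrocytes is run with test compound; decreased luminescence indicates inhibited growth.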

[16] = molecular target: Chromobox protein homolog 1 (Homo sapiens) (UniProt P83916); assay: qHTS Validation Assay for Inhibitors of HP1-beta Chromodomain Interactions with Methylated Histone Tails (AID 488953); note: nearly all actives have a fitted effect of over 50% in size; note: potency is the fitted concentration of half-maximal effect
Sequence of Chromobox protein homolog 1 (Homo sapiens) (P83916 whole entry, looked up): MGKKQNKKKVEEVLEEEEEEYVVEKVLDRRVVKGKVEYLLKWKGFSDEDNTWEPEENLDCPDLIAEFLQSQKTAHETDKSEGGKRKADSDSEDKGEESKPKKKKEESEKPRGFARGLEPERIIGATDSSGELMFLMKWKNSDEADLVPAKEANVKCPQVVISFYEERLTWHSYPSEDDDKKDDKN
Summary of the method: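 Measured as loss of AlphaScreen luminescence from streptavidin donor and nickel acceptor beads (10 ug/mL final) bridging HP1-beta and biotin-H3(1-18)K9me3, each 50 nM. Compounds met the preassembled complex for 30 min at RT.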

[17] = molecular target: Transient receptor potential cation channel subfamily V member 1 (Homo sapiens) (UniProt Q8NER1); assay: HTS Assay for Compounds that Act as Enhancers of the Vanilloid Receptor 1 (AID 488979)
Sequence of Transient receptor potential cation channel subfamily V member 1 (Homo sapiens) (Q8NER1 whole entry, looked up): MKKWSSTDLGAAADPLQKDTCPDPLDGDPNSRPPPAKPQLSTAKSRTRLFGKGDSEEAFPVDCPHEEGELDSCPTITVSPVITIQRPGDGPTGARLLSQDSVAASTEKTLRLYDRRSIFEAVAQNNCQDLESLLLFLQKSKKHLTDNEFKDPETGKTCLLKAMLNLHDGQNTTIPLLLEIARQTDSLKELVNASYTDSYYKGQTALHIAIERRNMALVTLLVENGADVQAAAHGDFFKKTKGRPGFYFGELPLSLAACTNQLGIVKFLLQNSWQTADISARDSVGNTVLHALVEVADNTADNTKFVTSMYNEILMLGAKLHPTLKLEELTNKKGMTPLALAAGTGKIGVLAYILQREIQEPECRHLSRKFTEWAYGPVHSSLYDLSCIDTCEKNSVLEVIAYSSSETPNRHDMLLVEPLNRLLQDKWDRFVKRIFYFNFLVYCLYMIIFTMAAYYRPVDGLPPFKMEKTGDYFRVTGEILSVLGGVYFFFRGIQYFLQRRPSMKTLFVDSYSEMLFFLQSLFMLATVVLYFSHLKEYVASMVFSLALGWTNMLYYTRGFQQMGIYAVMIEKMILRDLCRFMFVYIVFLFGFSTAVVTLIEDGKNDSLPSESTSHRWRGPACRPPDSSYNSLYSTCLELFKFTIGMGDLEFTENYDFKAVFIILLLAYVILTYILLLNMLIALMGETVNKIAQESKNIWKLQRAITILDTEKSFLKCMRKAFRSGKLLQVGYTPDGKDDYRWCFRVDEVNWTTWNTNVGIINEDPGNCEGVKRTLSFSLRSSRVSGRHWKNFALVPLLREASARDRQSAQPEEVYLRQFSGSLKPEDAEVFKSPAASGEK
Summary of the method: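 Calcium influx kinetics via Fluo-8 (480/520 nm) in TRPV1-expressing cells, 2000/well cultured overnight at 35.5C. Compound-alone read 3 min (agonist phase), followed by EC20 capsaicin challenge for 2 min (enhancer phase).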

[18] = molecular target: Thyrotropin receptor (Homo sapiens) (UniProt P16473); assay: qHTS Assay for Antagonists of the Thyroid Stimulating Hormone Receptor (AID 488980); note: series mostly up to about 58 µM
Sequence of Thyrotropin receptor (Homo sapiens) (P16473 whole entry, looked up): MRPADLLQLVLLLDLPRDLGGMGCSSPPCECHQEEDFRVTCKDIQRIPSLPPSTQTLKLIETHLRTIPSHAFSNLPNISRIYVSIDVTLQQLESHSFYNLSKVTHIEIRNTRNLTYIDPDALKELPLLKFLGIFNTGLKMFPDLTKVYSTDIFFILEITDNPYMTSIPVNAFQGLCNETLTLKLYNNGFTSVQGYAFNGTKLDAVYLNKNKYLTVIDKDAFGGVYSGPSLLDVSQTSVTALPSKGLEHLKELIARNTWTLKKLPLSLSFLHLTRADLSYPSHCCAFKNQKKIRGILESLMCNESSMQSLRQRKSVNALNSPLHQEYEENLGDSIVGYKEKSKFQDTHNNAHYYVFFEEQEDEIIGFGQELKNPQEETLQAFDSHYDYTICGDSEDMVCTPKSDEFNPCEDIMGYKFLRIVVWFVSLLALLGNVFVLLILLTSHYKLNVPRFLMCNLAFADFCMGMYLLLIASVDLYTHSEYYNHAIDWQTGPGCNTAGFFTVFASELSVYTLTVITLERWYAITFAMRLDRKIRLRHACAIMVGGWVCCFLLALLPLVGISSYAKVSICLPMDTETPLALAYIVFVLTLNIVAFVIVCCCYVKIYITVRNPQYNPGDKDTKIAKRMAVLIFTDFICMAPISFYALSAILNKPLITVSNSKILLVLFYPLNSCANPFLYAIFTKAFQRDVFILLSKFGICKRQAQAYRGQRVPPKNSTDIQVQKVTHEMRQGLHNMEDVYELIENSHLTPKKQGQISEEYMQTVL
Summary of the method: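 TSHR-transfected HEK293 cells (2000/well) in HEPES-buffered HBSS with 70 uM RO 20-1724 were stimulated with 4 nM TSH (EC80, final) in the presence of compound. cAMP was measured by HTRF competition after lysis and 30 min at RT.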

[19] = Validation screen for small molecules that induce DNA re-replication in MCF 10A normal breast cells (AID 463097); note: nearly all actives have a fitted effect of over 60% in size
Summary of the method: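 MCF 10A cells exposed to compound 48 hr at 37 C, 5% CO2, then Hoechst-stained 40 min. Laser-scanning imaging of nuclear DNA content (405 nm ex, 500-530 nm em); re-replication scored as rise in nuclei with elevated fluorescence intensity.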

Measured: Potency

COc1ccccc1N1CCN(CCN(C(=O)c2ccc(I)cc2)c2ccccn2)CC1
not listed: [12] | [13] | [14] | [15] | [16] | [17] | [18] | [19]
inactive: all other assays above

CCOC(=O)N1CCN(/[N+]([O-])=N/Oc2ccc([N+](=O)[O-])cc2[N+](=O)[O-])CC1
inactive: [12] | [1] | [2] | [3] | [4] | [6] | [8] | [10] | [11]
active: [7] 6.7 µM

O=C(CCCCCN1CCN(c2ccccc2-c2ccccc2)CC1)NC1CCCc2ccccc21 (centres undefined)
inactive: [1] | [3] | [4] | [5] | [6] | [7] | [8] | [10] | [11]

COC1=C(OC)C(=O)c2ccccc2C1=O
not listed: [5] | [12] | [19]
inactive: all other assays above

Cc1cc2c(cc1Cl)N(C(=O)Nc1ccc(Oc3cccnc3C)nc1)CC2
active: [16] 44.7 µM
inactive: [1] | [2] | [3] | [4] | [6] | [7] | [8] | [9] | [10] | [11]

CC[C@@H](C)[C@H]1O[C@]2(CC[C@@H]1C)C[C@@H]1C[C@@H](C/C=C(\C)[C@@H](O[C@H]3C[C@H](OC)[C@@H](O[C@H]4C[C@H](OC)[C@@H](O)[C@H](C)O4)[C@H](C)O3)[C@@H](C)/C=C/C=C3\CO[C@@H]4[C@H](O)C(C)=C[C@@H](C(=O)O1)[C@]34O)O2
active: [14] 0.117 µM | [15] 1.65 µM
inactive: [18]

C[C@@H](CN1CCC(Cc2ccccc2)CC1)[C@@H](O)c1ccc(O)cc1
not listed: [2] | [9] | [11] | [15] | [19]
inactive: all other assays above

O=Nc1ccc2oc(=O)ccc2c1
active: [5] 19 µM | [9] 39.8 µM | [16] 39.8 µM
not listed: [7] | [12] | [13] | [19]
inactive: all other assays above

CC(C)(C)NCC(O)COc1nsnc1N1CCOCC1 (centres undefined)
inactive: [19] | [15] | [17]

N#C/C(=C\c1ccc(O)c(O)c1)C(=O)NCCCc1ccccc1
active: [9] 7.08 µM and 8.44 µM | [16] 5.62 µM
not listed: [2] | [5] | [12] | [13] | [14] | [15] | [19]
inactive: all other assays above
